Not all results are given here.
SARS PLpro yeast-1 = SARS-CoV PLP inhibition in yeast. S. cerevisiae expressing SARS-CoV PLpro, growth rescue. Potency, µM (doses to about 32.9 µM), inactives show at the highest dose activity, positive = growth rescue, usual class: activators. actives 0.19% (n = 330,000). AID 485353; calls by dose curve; note: potency is the fitted concentration of half-maximal effect; 0% is about no effect; nearly all actives have a fitted effect of over 55% in size
CHX counter = counter-screen hit for Shiga toxin inhibitors, cycloheximide; cell reporter, cycloheximide protein synthesis inhibition counterscreen; max response, %; actives 12% (n = 300,000); AID 2314; in the data active = max response mostly above about 13%, no sharp cut-off; inactive = mostly below about 14%; note: read at 38.3 µM for the half of the compounds with a filed dose; 0% is about no effect
AMA1-RON2 inh = disrupts binding of P. falciparum AMA1 to RON2; actives 0.2% (n = 360,000); Potency, µM (series often up to 58.2 µM), for inactives: top-dose activity change, negative = inhibition, actives largely listed as inhibitors; AlphaScreen AMA1-biotinylated RON2 peptide binding;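 note: potency is the fitted concentration of half-maximal effect; 0% = vehicle wells and -100% = peptide control; nearly all actives have a fitted effect of over 45% in size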
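AMA1 (3D7) with his tag at 25 nM final met compounds first, then biotinylated RON2 peptide at 25 nM; detection used donor plus acceptor beads, 10 µg/mL apiece, read by AlphaScreen after 30 min at room temperature.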
AmpC detergent = inhibitors of E. coli AmpC beta-lactamase with detergent; Potency, µM (series often up to 114 µM), without a hit: at the top dose activity change, negative = inhibition, hits mostly inhibitors; actives 0.041% (n = 370,000); AmpC hydrolysis of nitrocefin, absorbance 480 nm, 0.01% Triton; P00811;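 note: potency is the fitted concentration of half-maximal effect; 0% = no-compound wells and -100% = no-enzyme wells; nearly all actives have a fitted effect of over 25% in size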
Target sequence (P00811 whole entry, looked up): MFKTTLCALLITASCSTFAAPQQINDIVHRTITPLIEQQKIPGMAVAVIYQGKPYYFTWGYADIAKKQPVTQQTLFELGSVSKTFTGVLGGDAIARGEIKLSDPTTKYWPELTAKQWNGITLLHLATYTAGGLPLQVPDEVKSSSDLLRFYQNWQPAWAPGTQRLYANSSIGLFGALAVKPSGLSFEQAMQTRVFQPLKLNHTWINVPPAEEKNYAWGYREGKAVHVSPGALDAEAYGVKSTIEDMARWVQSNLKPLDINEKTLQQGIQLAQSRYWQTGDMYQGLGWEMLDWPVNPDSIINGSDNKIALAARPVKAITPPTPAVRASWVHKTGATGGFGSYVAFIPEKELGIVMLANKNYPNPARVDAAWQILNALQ
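20 mM phosphate pH 7.0 + 0.01% (detergent screen) or 0.0001% Triton X-100; 5.3 nM AmpC reagent; cpd preinc 15 min RT; nitrocefin (800 uM stock) to start; A480 q20 s × 4 min; Activity was normalised to no-enzyme and no-compound control wells.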
Shiga inhibitor = inhibitors of Shiga toxin in Vero cells; Vero cells, Shiga toxin protein synthesis inhibition reporter; inhibition, % at 38.7 µM; actives 9.2% (n = 290,000); in the data active = inhibition mostly above about 28%, no sharp cut-off; inactive = mostly below about 43%; note: 0% is about no effect
AmpC inh no detg = AmpC beta-lactamase inhibition without detergent. AmpC nitrocefin hydrolysis, absorbance 480 nm, 0.0001% Triton. AID 485341. Potency, µM (highest dose often 57.1 µM), for inactives: at the highest dose activity change, negative = inhibition, hits mostly inhibitors. actives 0.52% (n = 330,000). P00811;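 note: potency is the fitted concentration of half-maximal effect; plate controls were no compound for no effect and no enzyme for full effect; nearly all actives have a fitted effect of over 20% in size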
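20 mM phosphate pH 7.0 + 0.01% (detergent screen) or 0.0001% Triton X-100; 5.3 nM AmpC reagent; cpd preinc 15 min RT; nitrocefin (800 uM stock) to start; A480 q20 s × 4 min; Activity was normalised to no-enzyme and no-compound control wells.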
SARS PLpro yeast-2 = Validates SARS-CoV PLpro inhibitor hits in yeast; actives 19% (n = 1,000); yeast expressing SARS-CoV PLpro, growth phenotype rescue; AID 652038; calls only; shares compounds with SARS PLpro yeast-1; call rule not given here
The depositor's hits bear a star; i = inactive; ? = inconclusive; · = no result given; + = active, no number. Unless noted, calls come from the whole dose curve; as a rule, active = well fitted curve in the direction sought with a large enough effect; inconclusive = small, poorly fitted or top-dose-only effect, or another doubt; inactive = no such curve, though single readings can be large; an effect the other way counts as inactive or inconclusive.

SMILES	SARS PLpro yeast-1	CHX counter	AMA1-RON2 inh	AmpC detergent	Shiga inhibitor	AmpC inh no detg	SARS PLpro yeast-2
O=C1NCCCC1C(=O)N/N=C/c1ccccc1 (stereo not given)	?	0	-2%	0%	-4	-12%	i
O=C(O)c1ccccc1C(=O)Nc1ccc(-n2ccc(C(F)(F)F)n2)cc1	-2%	-2	3%	-2%	2	-3%	·
CCOC(=O)c1cnc2c(C)cc(C)cc2c1NCCc1ccc(OC)c(OC)c1	·	·	·	3%	·	·	·
Clc1ccc(C2CSc3c4ncnc-4ncn32)cc1 (stereo not given)	1%	-1	76%	2%	12	-22%	·
O=C(Nc1ccc(Br)cc1)c1cccn1-c1ncc(C(F)(F)F)cc1Cl	?	12	7%	-2%	21	-27%	i
CCc1ccc(OCc2nnc(SCCN3CCOCC3)n2CC)cc1	?	-3	?	-13%	-5	145%	i
COc1ccc(CCNC(=O)Cn2nnc(-c3ccccc3F)n2)cc1OC	?	-6	7%	-11%	-15	-3%	i
Cc1cc(OCCCC(=O)NCCc2nnc3ccccn23)ccc1Cl	2%	·	6%	·	·	61%	·
c1ccc2c(CCNCc3ccc4c(c3)OCO4)c[nH]c2c1	?	-1	-12%	-1%	-7	-1%	i
Cc1cccc(C2NC(c3cccc(C)c3)C([N+](=O)[O-])C(C)(C)C2[N+](=O)[O-])c1 (stereo not given)	?	-3	-15%	-2%	-3	-22%	i
Nc1[nH]c(C(=O)c2ccccc2)c(-c2ccccc2Br)c1C(=O)NCCc1c[nH]c2ccccc12	·	·	42%	·	·	·	·
O=C(CC(NC(=O)c1ccccc1)c1ccccc1)Nc1cccc2ccccc12 (stereo not given)	?	-2	7%	-9%	-10	-48%	i
Cc1nn(C)cc1C(C)NC(=O)c1cc(COc2c(F)cccc2F)on1 (stereo not given)	1%	7	11%	7%	-7	4%	·
Cn1sc(NC(=O)c2ccccc2Cl)nc1=O	2%	10	-11%	-4%	-5	0%	·
COc1cc(NC(=O)c2cc3ccccc3o2)c(OC)cc1Cl	7%	-3	15%	-24%	-14	-26%	·
CC(=O)Nc1sc(NC(=O)c2ccccc2)nc1-c1cccs1	-5%	21	0%	?	14	-35%	·
COc1cccc(C(=O)Nc2cc(NC(=O)c3cccs3)ccc2C)c1	-2%	7	-2%	?	28	-37%	·
CCOc1ccccc1NC(=S)Nc1ccccc1F	?	5	0%	5%	10	?	i
C/C(=N\NC(N)=S)C1(C)CCCCC1	18µM*	-3	38%	?	-8	-7%	+
CCN(CC(=O)Nc1cc(C)nn1-c1nc(C)cc(C)n1)Cc1ccccc1	?	-4	-5%	-17%	-17	104%	i
COc1ccc(Cn2c(=O)cc(N)n(-c3ccccc3C)c2=O)cc1	0%	7	-6%	7%	8	-1%	·
Cc1ccnc2c1ccc1cccnc12	2%	·	?	0%	·	6%	·
O=C(CNC(=O)c1ccccc1)OCC(=O)N1N=C(c2ccc(Cl)cc2)CC1c1ccco1 (stereo not given)	-10%	5	-10%	6%	11	-3%	·
CCCn1c(=O)c(-c2nc3ccccc3[nH]2)c(O)c2ccccc21	-6%	15	84%	0%	6	-25%	·
CCOC(=O)NC(NC(=S)Nc1ccc(OC)cc1)C(Cl)(Cl)Cl (stereo not given)	-14%	1	-8%	?	-14	-53%	·
SMILES	SARS PLpro yeast-1	CHX counter	AMA1-RON2 inh	AmpC detergent	Shiga inhibitor	AmpC inh no detg	SARS PLpro yeast-2
Cc1ccc(Nc2nnc(SC(C)C(=O)Nc3c(C)n(C)n(-c4ccccc4)c3=O)s2)cc1 (stereo not given)	2.8µM*	-2	26%	-21%	-8	1%	i
COc1ccccc1C(=O)Nc1cccc(NC(=O)c2ccccc2C)c1	-12%	3	5%	-3%	6	-32%	·
CCN1C(C)=C(C(=O)OC(C)C)C(c2ccccc2Cl)C2=C1COC2=O (stereo not given)	·	-3	·	·	-9	·	·
C=CCN(c1ccccc1C(=O)O)S(=O)(=O)c1ccc(NC(=O)OC)cc1	1%	-3	-3%	3%	9	-13%	·
CCOC(=O)CC1CCCCN1Cc1cn[nH]c1-c1ccc(F)cc1F (stereo not given)	0%	0	4%	6%	-12	-7%	·
Cc1cccc(C)c1NC(=O)NN(C(=O)c1ccccc1)C(C)(C)C	2.5µM*	7	-12%	6%	-5	-8%	i
O=C(Cn1nnc(-c2ccccc2F)n1)Nc1ccc2c(c1)OCO2	?	1	-3%	-8%	-13	-33%	i
O=C(N/N=C/c1ccccc1OC(F)F)c1cc(-c2ccncc2)nc2ccccc12	13µM*	-3	63%	-2%	-8	41%	+
CC(Sc1n[nH]c(-c2ccccc2F)n1)C(=O)Nc1ccc(S(N)(=O)=O)cc1 (stereo not given)	?	·	4%	-1%	·	-47%	i
CC(C)(NS(=O)(=O)OCC(Cl)(Cl)Cl)c1ccccc1	-9%	-1	-16%	-5%	-3	-19%	·
Cc1ccc(C)c(/C=N/NC(=S)NCCc2ccccc2)c1	·	11	20%	0%	14	-33%	?
COc1ccc(OCc2ccc(-c3nc(C#N)c(NCc4ccc(F)cc4)o3)o2)cc1	·	·	·	24%	·	·	·
CC(=O)CSc1nnc(-c2ccncc2)n1C	?	-3	1%	?	-13	-5%	i
C#CC[N+]1(CC#Cc2ccc(C)cc2)CCCCC1	20µM*	-1	5%	-3%	-4	-12%	i
COc1ccc(NC(=S)NCc2ccc3c(c2)OCO3)cc1	16%	15	0%	4%	25	-23%	·

Assay outcomes (PubChem)
